Assay outcomes deposited in PubChem BioAssay by National Center for Advancing Translational Sciences (NCATS).
ALDH1A1 inh – inhibitors of human aldehyde dehydrogenase 1A1; Purified ALDH1A1, NADH fluorescence, propionaldehyde substrate; Potency, µM (series often up to 75.3 µM), usual class: inhibitors; hit rate 7.3% among 220,000; AID 1030; active = well fitted inhibition curve with a large enough effect, not every such curve was filed as active; inconclusive = small, poorly fitted or top-dose-only effect, or another doubt; inactive = no such curve, though single readings can be large or run the other way
Target sequence (P00352 whole entry, looked up): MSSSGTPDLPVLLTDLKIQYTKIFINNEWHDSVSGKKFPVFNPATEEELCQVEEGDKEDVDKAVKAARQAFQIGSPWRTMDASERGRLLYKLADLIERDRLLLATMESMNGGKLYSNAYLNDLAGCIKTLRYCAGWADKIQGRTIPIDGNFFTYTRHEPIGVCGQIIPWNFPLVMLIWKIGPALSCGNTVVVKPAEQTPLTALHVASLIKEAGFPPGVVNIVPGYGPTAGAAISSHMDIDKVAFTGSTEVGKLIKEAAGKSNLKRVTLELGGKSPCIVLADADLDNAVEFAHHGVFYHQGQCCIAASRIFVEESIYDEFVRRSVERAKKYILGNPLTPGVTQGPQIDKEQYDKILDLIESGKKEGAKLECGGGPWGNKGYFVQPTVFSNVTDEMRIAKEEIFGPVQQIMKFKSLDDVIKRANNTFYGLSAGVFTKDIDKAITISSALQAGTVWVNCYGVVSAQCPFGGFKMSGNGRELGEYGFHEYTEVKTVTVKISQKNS
GLA inh pH 4.5 – alpha-galactosidase A (human) inhibition, pH 4.5; AID 1467; purified enzyme, 4-MU-alpha-Gal fluorescence, pH 4.5; activity change, negative = inhibition, % at 105 µM; 230,000 tested, under 10 active
PNC inhibitor – blocks assembly of the perinucleolar compartment. AID 2417. PC3M PTB-GFP, PNC prevalence imaging, 16 h; active compounds read low. hit rate 3.1% among 140,000. activity change (PNC), negative = inhibition, % at 10 µM;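 active = readout at or below -70, meaning at least 70% loss of cells showing the perinucleolar compartment, a nuclear body marking cancer cells; inconclusive = readout between -30 and a set limit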
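Read-out is percentage of cells bearing a perinucleolar compartment, from automated 20x imaging of fixed, Hoechst-stained PC3M PTB-GFP cells. Cells were seeded 4 h, then exposed 16 h to compound (23 nl of library stock) in duplicate plates.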
HPGD block – HPGD (human) dehydrogenase inhibition | hit rate 4.3% among 150,000 | AID 894 | Potency, µM, most hits filed as inhibitors | purified HPGD, NADH fluorescence kinetic, PGE2 substrate; active = well fitted inhibition curve with a large enough effect, not every such curve was filed as active; inconclusive = small, poorly fitted or top-dose-only effect, or another doubt; inactive = no such curve, though single readings can be large or run the other way
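NADH formation kinetics: reaction with 30 uM PGE2 and 1 mM NAD+ (final), 20 nM enzyme, Tris-HCl pH 8 with Tween 20, after 15 min compound preincubation at room temperature. Fluorescence change, last versus first of five reads.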
12-hLO inh – inhibitors of human 12-lipoxygenase (ALOX12) | P18054 | purified 12-hLO, xylenol orange hydroperoxide absorbance | Potency, µM (doses to about 57.1 µM), usual class: inhibitors | hit rate 0.12% among 150,000 | AID 1452; also: nearly all actives have a fitted effect of over 55% in size
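150 nM 12hLO, 25 mM Hepes pH 7.0 + 0.01% Triton X-100; cpd preinc 15 min RT; 40 uM arachidonic acid, 30 min RT; Fe-XO 30 min; A573/A405 ratio as read-out.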
aGal spleen mod – inhibits or activates alpha-galactosidase in human spleen homogenate; P06280; human spleen homogenate, 4MU-alpha-Gal fluorescence, 40 min; Potency, µM (highest dose often 80 µM), hits mostly inhibitors; hit rate 0.008% among 240,000; AID 2107
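Human spleen homogenate (1 ug) was the enzyme source, with 4-methylumbelliferyl-alpha-D-galactopyranoside (1 mM final) in pH 5.0 citrate buffer with 0.01% Tween-20. Compounds were titrated; after 40 min at 37C, NaOH/glycine stop, 4-MU fluorescence read; AC50 from Hill fits.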
Hits are given with their value; - = inactive; ? = inconclusive; . = not tested or not shown; [ ] = dose if it differs, or a comment. The list is not random: actives were taken first. Their share in the collection is about 10%. Unless noted, calls follow the shape of the dose curve; as a rule, active = well fitted curve in the direction sought with a large enough effect; inconclusive = small, poorly fitted or top-dose-only effect, or another doubt; inactive = no such curve, though single readings can be large; an effect the other way counts as inactive or inconclusive.

SMILES	ALDH1A1 inh	GLA inh pH 4.5	PNC inhibitor	HPGD block	12-hLO inh	aGal spleen mod
CCn1c(C)c(C(C)=O)c(N2CCN(c3cccc(Cl)c3)CC2)nc1=S	14µM	-	-	?	-	-
C=CCNC(=O)CSc1nc2cc(C(=O)OCC)ccc2n1CC	-	-	?	25µM	-	-
COc1ccc(C(CC(=O)Nc2cc([N+](=O)[O-])ccc2OC)c2ccccc2)cc1 (stereo not given)	-	-	?	-	-	-
CC1(C)CCC[C@@](C)([C@H]2CC[C@]3(C)[C@@H]2[C@H](O)CC2[C@@]4(C)CC[C@H](O)C(C)(C)[C@@H]4[C@@H](O)C[C@]23C)O1 (stereo not given in full)	.	.	.	.	.	-
O=C(Nc1ccnc(-c2cccnc2)n1)c1cccc(Cl)c1Cl	-	-	-	-	-	-
O=C(Nc1nccs1)c1cc(Cl)nc2ccccc12	?	-	.	.	.	-
CCOc1ccc(C(=O)N2CCCCCC2)cc1	-	-	-	2µM	-	-
Cc1ccc(CNC(=O)[C@H](C)[C@H]2C[C@]2(C)[C@H](NC(=O)OCc2ccccc2)c2ccccc2)c(F)c1F	3.2µM	-	.	-	-	-
O=C(CC1=NCCNC(c2ccccc2)C1)c1ccccc1O (stereo not given)	18µM	-	-	25µM	?	-
CCOC(=O)c1cnn(-c2nc(SC)nc3sc4c(c23)CCCC4)c1N	1.1µM	-	-	-	-	-
O=C(O)c1ccc(COc2ccccc2C=C2C(=O)c3ccccc3C2=O)cc1	?	-	-	10µM	-	-
NC(N)=N/N=C(\c1ccc(Cl)cc1)C1CC1	-[13.5 µM]	.	.	-	-[11.4 µM]	.
COCCOC(=O)C(C#N)c1nc2ccccc2nc1N1CCN(Cc2ccccc2)CC1 (stereo not given)	?	-	?	-	-	-
CCOc1ccc(C(=S)N2CCCC2)cc1	?	-	-	-	-	-
COc1ccc(N2CCN(C(=O)c3ccc4nc(N5CCCCC5)sc4c3)CC2)cc1	?	-	?	-	-	-
Cc1ccc(NC(=O)/C=C/c2ccco2)nc1	-	-	-100	-	-	-
O=C(N/N=C/c1ccc(O)cc1)c1ccc(NC(=O)c2ccccc2Br)cc1	?	-	-	14µM	-	-
C/C(=C\C(=O)c1ccccc1)Nc1ccc(Br)c(Cl)c1	-	-	-	?	-	-
O=C1Nc2ccccc2C1=Nc1ccc(-c2nnc3n2CCCCC3)cc1	?	-	-	5.01µM	-	-
CCCc1[nH]n(-c2nc3ccccc3s2)c(=O)c1C=NCC(C)C	13µM	-	-	-	-	-
COc1cccc(C(=O)c2c(C)c(CCC#N)n3ccccc23)c1	?	-	.	.	.	-
N#Cc1cc2c([nH]c1=O)CCCC2	.	-	.	.	.	-
Cc1cccc(CS(=O)(=O)c2nnc([C@H](Cc3ccccc3)NC(=O)OC(C)(C)C)o2)c1	22µM	-	-	14µM	-	-
Cc1ccc(C(=O)N2NC(c3ccc(F)cc3)C3C(=O)N(c4ccc(C)c(C)c4)C(=O)C32)cc1 (stereo not given)	-	-	-90	?	-	-
CCOC(=O)c1cnc2ccc(OCC)cc2c1N1CCN(c2ccccc2OC)CC1	?	-	-	-	-	-
SMILES	ALDH1A1 inh	GLA inh pH 4.5	PNC inhibitor	HPGD block	12-hLO inh	aGal spleen mod
Cn1c(Cl)cnc1C1CC(=O)c2cc(Cl)ccc2O1 (stereo not given)	18µM	-	-112	?	-	-
Cc1c(Cl)cccc1NC(=O)Cn1cccc1	-	-	-	18µM	-	-
CN(c1ccc(C(=O)NCC2CCCO2)cc1)S(C)(=O)=O (stereo not given)	-	-	-87	-	-	-
CC[C@H]1C2=C3C(CC[C@H]4C(OCc5ccc(F)cc5C(F)(F)F)OC[C@](C)([C@@H]34)N(C(=O)OC(C)(C)C)C2)C(COC(C)=O)C1COC(C)=O (stereo not given in full)	-	-	.	-	-	-
O=C(NC(=S)Nc1ccc(O)cc1)c1ccccc1Cl	18µM	-	.	.	.	-
Cc1noc(C)c1-c1ccc2ncnc(NC(C)c3ccccc3)c2c1 (stereo not given)	.	.	.	.	.	-
CN(CC(=O)O)Cc1oc(CO)cc(=O)c1O	-[13.5 µM]	.	.	-	-[11.4 µM]	.
COc1ccc(C(=O)CNc2ccccc2CO)cc1	14.1µM	-	.	.	.	-
COc1ccc(N=Cc2c(O)n(-c3cccc(C)n3)c(=O)c3ccccc23)c(OC)c1	.	-	.	.	.	-
N#CC1=C(N)NC(SCC(=O)c2ccccc2)=C(C#N)C12CCCC2	13µM	-	-	?	-	-
C=CC1=C2C=C(C3CC3)N(C3CCCCC3)C=C2C(=O)C(C)(OC(=O)c2ccco2)C1=O (stereo not given)	-[13.5 µM]	-	.	-	-[11.4 µM]	-[17.5 µM]
COC(=O)c1ccc(C(NC(=O)OCc2ccccc2)/C(C)=C/[C@@H](C)C(=O)NCCc2c[nH]c3ccc(OC)cc23)cc1 (stereo not given in full)	-	-	.	-	-	-
Oc1ccccc1C=NC1=NN(c2cccc(C(F)(F)F)c2)CC1	22µM	-	-	-	?	-
C[C@@]1(C(NC(=O)c2ccccc2)c2ccc(-c3ccccc3)cc2)C[C@H]1C1CCCCC1 (stereo not given in full)	-	-	.	-	-	-
N#Cc1ccccc1Sc1ccccc1C(=O)Nc1ccccc1	-	-	-	-	-	-
O=C(O)c1cc(N(Cc2ccccc2O)Cc2cc(O)ccc2O)ccc1O	?	-	.	?	-[0.00818 µM]	-
N=c1ccn2c(n1)O[C@H]1[C@@H](O)[C@@H](CO)O[C@H]12	-	-	.	-	.	-
COc1ccc2nc(NC(=O)CSc3nnnn3C)sc2c1	-	-	.	.	.	-
O=C(NCC1CCCO1)C(c1ccncc1)N(Cc1cccs1)C(=O)Cn1nnc(-c2ccc(F)cc2)n1 (stereo not given)	-	-	.	.	.	-
S=C1N[C@H](c2ccccc2)N[C@H](c2ccccc2)S1	3.2µM	.	.	?	-[11.4 µM]	.
O=C(NCC1CCCO1)C(c1cccs1)N(C(=O)Cn1nnc(-c2cccs2)n1)C1CCCC1 (stereo not given)	-	-	?	-	-	-
CC(=O)N1CCc2cc(C(=O)CN3CCC(C)CC3)ccc21	20µM	-	-	?	-	-
CCn1c(O)c(N=NC(=S)NCC2CCCO2)c2ccccc21 (stereo not given)	0.5µM	-	.	.	.	-
Cc1nn(-c2ccccc2)c(Cl)c1CN(C(=O)CCl)c1ccc(Cl)cc1	7.1µM	-	-	-	-	-
CC1(C)COCN1COC1CCCCC1	-[13.5 µM]	.	.	-	-[11.4 µM]	.
CCOc1ccc(NCC(=O)Nc2ccc(Cl)cc2C)cc1	3.5µM	-	-	-	-	-
CCOC(OCC)P(=O)(O)CCCNCc1ccc(Cl)c(Cl)c1	-	-	.	-	-	-
Cc1noc(C)c1CSc1nc2ccccc2c(=O)n1-c1ccccc1	4.5µM	-	-	-	-	-
COc1ccc(C2/C=C\CN(Cc3ccccc3)C(C)C(=O)N2Cc2ccc(F)cc2)cc1 (stereo not given)	.	.	.	.	.	-
COC(=O)c1c(NC(=O)c2ccco2)sc2c1CCC2	?	-	-	?	-	-
